# Results as given in PubChem BioAssay (NCATS).
# Inconclusive results are not listed. A call without a number means that no potency is given here. Activity calls are given as the source filed them. Calls follow the shape of the dose curve; as a rule, active = well fitted curve in the direction sought with a large enough effect; inconclusive = small, poorly fitted or top-dose-only effect, or another doubt; inactive = no such curve, though single readings can be large; an effect the other way counts as inactive or inconclusive.
# Molecular target: D(1A) dopamine receptor (Homo sapiens) (UniProt P21728)
# Sequence (P21728 whole entry, looked up): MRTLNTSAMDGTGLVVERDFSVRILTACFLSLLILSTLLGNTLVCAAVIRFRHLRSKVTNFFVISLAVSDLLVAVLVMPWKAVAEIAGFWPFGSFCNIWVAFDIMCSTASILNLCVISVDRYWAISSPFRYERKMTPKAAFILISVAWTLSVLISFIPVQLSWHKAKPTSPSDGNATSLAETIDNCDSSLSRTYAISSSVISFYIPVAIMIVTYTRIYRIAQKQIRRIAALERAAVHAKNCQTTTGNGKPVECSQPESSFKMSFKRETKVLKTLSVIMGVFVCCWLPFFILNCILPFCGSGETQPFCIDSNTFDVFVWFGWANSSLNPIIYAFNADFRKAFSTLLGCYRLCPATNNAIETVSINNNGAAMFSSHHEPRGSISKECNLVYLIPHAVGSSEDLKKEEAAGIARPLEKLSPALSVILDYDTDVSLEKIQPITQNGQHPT
# Experiment: HTS Assay for Allosteric Agonists of the Human D1 Dopamine Receptor: Primary Screen for Potentiators (AID 488982); also: potency is read from the fitted curve at half-maximal effect
# Conditions: HEK293 T-REx D1 inducible cells, calcium flux, kinetic fluorescence; series mostly up to 8.37 µM
# How it was run: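 Tetracycline-induced HEK293 Trex D1 cells with forced coupling to calcium, loaded with no-wash calcium dye; kinetic fluorescence read 180 s after compound addition for agonism, then a further 180 s after an EC20 dopamine challenge for potentiation.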
row,SMILES,Potency
1,NC1=NCC2c3ccccc3Cc3ccccc3N12 (stereo not drawn),inactive
2,O=C(O)CN(CCOCCOCCN(CC(=O)O)CC(=O)O)CC(=O)O,inactive
3,CCO/C([O-])=N/c1c[n+](N2CCOCC2)no1,inactive
4,CNCCC(Oc1ccccc1OC)c1ccccc1 (stereo not drawn),inactive
5,C[C@@H](O)[C@H]1C(=O)N2C(C(=O)O)=C(SCCN=CN)C[C@H]12,inactive
6,CCN1CCC[C@H]1CNC(=O)c1c(O)c(Cl)cc(Cl)c1OC,inactive
7,CC(C)COCC(CN(Cc1ccccc1)c1ccccc1)N1CCCC1 (stereo not drawn),inactive
8,CN1C(=O)CC[C@H]1c1cccnc1,inactive
9,Cc1nc2ccccn2c(=O)c1CCN1CCC(C(=O)c2ccc(F)cc2)CC1,inactive
10,NC(=O)c1cn(Cc2c(F)cccc2F)nn1,inactive
11,CN(C(=O)CCCOc1ccc2[nH]c(=O)ccc2c1)C1CCCCC1,inactive
12,CSc1ccc(C(=O)c2[nH]c(=O)[nH]c2C)cc1,2.31 µM (active)
13,C[C@]12CC[C@@H]3c4ccc(O)cc4C[C@@H](CCCCCCCCCS(=O)CCCC(F)(F)C(F)(F)F)[C@H]3[C@@H]1CC[C@@H]2O (stereo partly drawn),inactive
14,CC(=O)[C@@]1(O)CC[C@H]2[C@@H]3CCC4=CC(=O)CC[C@]4(C)[C@H]3CC[C@@]21C,inactive
15,Cc1cccc(C)c1NC(=O)C(C)N (stereo not drawn),inactive
16,CCn1ccnc1CC1COc2ccccc2O1 (stereo not drawn),inactive
17,CCCN(CCC)C(=O)C(CCC(=O)O)NC(=O)c1ccccc1 (stereo not drawn),inactive
18,C[n+]1cc2c3c(ccc2c2ccc4cc5c(cc4c21)OCO5)OCO3,inactive
19,Cc1nc2sccn2c(=O)c1CCN1CCC(=C(c2ccc(F)cc2)c2ccc(F)cc2)CC1,inactive

# Molecular target: D(1A) dopamine receptor (Homo sapiens) (UniProt P21728)
# Experiment: HTS Assay for Allosteric Agonists of the Human D1 Dopamine Receptor: Primary Screen for Antagonists (AID 488983);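 also: calcium flux response to an EC80 dopamine challenge measured with no-wash dye; nearly all actives have a fitted effect of over 65% in size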; also: potency is read from the fitted curve at half-maximal effect
# Conditions: D1 receptor cell assay, antagonist mode, qHTS titration; series mostly up to 41.8 µM
# How it was run: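 Kinetic fluorescence at 1 cycle/sec tracked intracellular calcium in force-coupled, tetracycline-inducible HEK293 T-REx D1 cells. Loss of response to an EC80 dopamine dose, given 180 s after compound, marked antagonists.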
row,SMILES,Potency
1,CC(C)[N+](C)(CCOC(=O)C1c2ccccc2Oc2ccccc21)C(C)C,inactive
2,CC1=NS(=O)(=O)c2cc(Cl)ccc2N1,inactive
3,NC1=NCC2c3ccccc3Cc3ccccc3N12 (stereo not drawn),15.8 µM (active)
4,O=C(O)CN(CCOCCOCCN(CC(=O)O)CC(=O)O)CC(=O)O,inactive
5,CCO/C([O-])=N/c1c[n+](N2CCOCC2)no1,inactive
6,CCCN(CCC)CCc1cccc2c1CC(=O)N2,inactive
7,C[C@@H](O)[C@H]1C(=O)N2C(C(=O)O)=C(SCCN=CN)C[C@H]12,inactive
8,CCN1CCC[C@H]1CNC(=O)c1c(O)c(Cl)cc(Cl)c1OC,inactive
9,CC(C)COCC(CN(Cc1ccccc1)c1ccccc1)N1CCCC1 (stereo not drawn),inactive
10,CC(C)(Oc1ccc(CCNC(=O)c2ccc(Cl)cc2)cc1)C(=O)O,inactive
11,CN1C(=O)CC[C@H]1c1cccnc1,inactive
12,Cc1nc2ccccn2c(=O)c1CCN1CCC(C(=O)c2ccc(F)cc2)CC1,4.47 µM (active)
13,NC(=O)c1cn(Cc2c(F)cccc2F)nn1,inactive
14,CCCCCCCC/C=C\CCCCCCCC(=O)NCc1ccc(O)c(OC)c1,inactive
15,CN(C(=O)CCCOc1ccc2[nH]c(=O)ccc2c1)C1CCCCC1,inactive
16,CSc1ccc(C(=O)c2[nH]c(=O)[nH]c2C)cc1,inactive

row,SMILES,Potency
1,C[C@]12CC[C@@H]3c4ccc(O)cc4C[C@@H](CCCCCCCCCS(=O)CCCC(F)(F)C(F)(F)F)[C@H]3[C@@H]1CC[C@@H]2O (stereo partly drawn),inactive
2,CC(=O)[C@@]1(O)CC[C@H]2[C@@H]3CCC4=CC(=O)CC[C@]4(C)[C@H]3CC[C@@]21C,inactive
3,CCCCCN(CCCCC)C(=O)C(CCC(=O)O)NC(=O)c1ccc(Cl)c(Cl)c1 (stereo not drawn),inactive
4,O=C(CCNNC(=O)c1ccncc1)NCc1ccccc1,inactive
5,COCCc1ccc(OCC(O)CNC(C)C)cc1 (stereo not drawn),inactive
6,c1ccc2c(c1)CCCC2C1=NCCN1 (stereo not drawn),inactive
7,Cc1cccc(C)c1NC(=O)C(C)N (stereo not drawn),inactive
8,OC(CCN1CCCCC1)(c1ccccc1)C1CCCCC1 (stereo not drawn),inactive
9,CCn1ccnc1CC1COc2ccccc2O1 (stereo not drawn),inactive
10,CCCN(CCC)C(=O)C(CCC(=O)O)NC(=O)c1ccccc1 (stereo not drawn),inactive
11,Cc1ccc(S(=O)(=O)NC(=O)NN2CCCCCC2)cc1,inactive
12,CCCOc1ccccc1-c1nc2n[nH]nc2c(=O)[nH]1,inactive
13,NC(=O)c1ncn([C@@H]2O[C@H](CO)[C@@H](O)[C@H]2O)c1O,inactive
14,CCc1cccc(N(C)C(N)=Nc2cccc3ccccc23)c1,inactive
15,C[n+]1cc2c3c(ccc2c2ccc4cc5c(cc4c21)OCO5)OCO3,inactive

# Molecular target: ATP-dependent 6-phosphofructokinase (Trypanosoma brucei brucei) (UniProt O15648)
# Sequence (O15648 whole entry, looked up): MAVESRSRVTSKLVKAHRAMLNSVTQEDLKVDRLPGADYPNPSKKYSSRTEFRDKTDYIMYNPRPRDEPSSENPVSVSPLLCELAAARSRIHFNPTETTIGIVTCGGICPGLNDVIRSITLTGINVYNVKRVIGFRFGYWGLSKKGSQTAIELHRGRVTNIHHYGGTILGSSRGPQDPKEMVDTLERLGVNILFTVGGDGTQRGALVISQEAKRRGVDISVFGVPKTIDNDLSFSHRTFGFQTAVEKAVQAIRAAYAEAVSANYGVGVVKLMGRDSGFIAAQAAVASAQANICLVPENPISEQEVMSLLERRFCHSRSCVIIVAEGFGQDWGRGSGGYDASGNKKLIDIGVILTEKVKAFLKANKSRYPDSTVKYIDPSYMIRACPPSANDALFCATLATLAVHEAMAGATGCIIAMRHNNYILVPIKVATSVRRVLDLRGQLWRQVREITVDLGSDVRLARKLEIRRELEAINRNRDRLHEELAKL
# Experiment: qHTS Assay to Find Inhibitors of T. brucei phosphofructokinase: hit validation (AID 492961)
# Conditions: T. brucei PFK, ADP-Glo luminescence; series mostly up to 51.4 µM
# How it was run: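 Luminescence from ADP-Glo reports ADP generated as T. brucei PFK (1.25 nM) phosphorylates 0.5 mM fructose-6-phosphate using 0.1 mM ATP. Reactions ran 45 min at room temperature, pH 8.0.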
row,SMILES,outcome
1,CCN(CC)CCCN(c1ccccc1)C1Cc2ccccc2C1,inactive
2,CC(C)(Oc1ccc(CCNC(=O)c2ccc(Cl)cc2)cc1)C(=O)O,inactive
3,CCCCCCCC/C=C\CCCCCCCC(=O)NCc1ccc(O)c(OC)c1,inactive
4,CSc1ccc(C(=O)c2[nH]c(=O)[nH]c2C)cc1,inactive
5,CC(=O)[C@@]1(O)CC[C@H]2[C@@H]3CCC4=CC(=O)CC[C@]4(C)[C@H]3CC[C@@]21C,inactive
6,O=C(CCNNC(=O)c1ccncc1)NCc1ccccc1,inactive
7,OC(CCN1CCCCC1)(c1ccccc1)C1CCCCC1 (stereo not drawn),inactive
8,CCCOc1ccccc1-c1nc2n[nH]nc2c(=O)[nH]1,inactive
